Assay [1] addresses Rap guanine nucleotide exchange factor 3 (Homo sapiens) (UniProt O95398). Description: Confirmatory qHTS for antagonist of cAMP-regulated guanine nucleotide exchange factor 3 (EPAC1) (AID 1645880).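 Further: plate controls were DMSO only for no effect and full effect of the ATA control for full effect; nearly all actives have a fitted effect of over 55% in size.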 Particulars: EPAC1 Rap1B-BODIPY-GDP exchange, fluorescence; activity, negative = inhibition: at 115 µM (top of the series). Put shortly:
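Released BODIPY-GDP fluoresces less than Rap1-bound BODIPY-GDP; the signal is followed at 480/540 nm at 5-min intervals over 30 min, after 5 min at room temperature. Reactions contain 100 nM EPAC1, 250 nM RAP1B-BODIPY-GDP and 50 uM GDP; results are normalized to ATA and DMSO.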
On the technique in general: qHTS replaces the single test concentration by a dilution series.

The target of assay [2] is Rap guanine nucleotide exchange factor 4 (Homo sapiens) (UniProt Q8WZA2). Description: Confirmatory qHTS for antagonist of cAMP-regulated guanine nucleotide exchange factor 4 (EPAC2) (AID 1645885). Further: nearly all actives have a fitted effect of over 25% in size. Further: potency means the concentration at half of the fitted maximal effect.
Rap guanine nucleotide exchange factor 4 (Homo sapiens), sequence (Q8WZA2 whole entry, looked up): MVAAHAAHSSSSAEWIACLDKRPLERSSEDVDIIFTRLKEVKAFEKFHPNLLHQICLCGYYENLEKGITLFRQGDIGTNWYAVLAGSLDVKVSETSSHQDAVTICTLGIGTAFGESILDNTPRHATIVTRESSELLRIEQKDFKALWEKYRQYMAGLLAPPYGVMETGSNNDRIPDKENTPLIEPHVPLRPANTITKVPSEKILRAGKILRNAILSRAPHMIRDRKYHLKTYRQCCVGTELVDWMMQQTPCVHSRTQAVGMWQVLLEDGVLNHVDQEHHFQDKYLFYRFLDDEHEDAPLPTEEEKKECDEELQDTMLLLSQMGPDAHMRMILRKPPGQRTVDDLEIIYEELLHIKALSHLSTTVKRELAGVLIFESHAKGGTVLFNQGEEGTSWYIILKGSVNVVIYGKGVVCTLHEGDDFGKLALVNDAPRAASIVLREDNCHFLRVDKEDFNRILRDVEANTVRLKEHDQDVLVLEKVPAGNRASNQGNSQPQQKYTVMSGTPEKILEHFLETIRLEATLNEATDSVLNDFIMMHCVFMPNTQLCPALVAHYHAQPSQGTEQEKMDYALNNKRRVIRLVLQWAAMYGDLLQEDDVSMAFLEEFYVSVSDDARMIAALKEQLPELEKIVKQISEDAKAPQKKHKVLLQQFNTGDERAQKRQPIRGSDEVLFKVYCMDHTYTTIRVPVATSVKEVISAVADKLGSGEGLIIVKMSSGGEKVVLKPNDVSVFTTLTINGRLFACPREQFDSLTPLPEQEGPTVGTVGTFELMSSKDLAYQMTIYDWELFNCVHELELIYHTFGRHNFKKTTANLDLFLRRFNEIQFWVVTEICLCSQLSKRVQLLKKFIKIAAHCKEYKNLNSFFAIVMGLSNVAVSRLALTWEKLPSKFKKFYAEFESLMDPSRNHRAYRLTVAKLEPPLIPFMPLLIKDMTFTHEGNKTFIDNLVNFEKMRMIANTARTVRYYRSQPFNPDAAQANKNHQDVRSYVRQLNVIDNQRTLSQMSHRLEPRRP
Assay [3] addresses Rap guanine nucleotide exchange factor 3 (Homo sapiens) (UniProt O95398). Description: Counterscreen qHTS for antagonist of cAMP-regulated guanine nucleotide exchange factor 3 (EPAC1) (AID 1645888). Further: % of control where 0% means no effect. The procedure, abridged:
(§1)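 Measured: fluorescence of BODIPY-GDP bound to Rap1B, which falls as exchange proceeds. Conditions include 50 uM competing GDP, 5 and 30 min reads, and a later cAMP challenge for antagonist detection.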
(In general: The purpose of a counterscreen is to sort out artefacts and off-target activity.)

The target in assay [4] is Tumor susceptibility gene 101 protein (Homo sapiens) (UniProt Q99816). Description: qHTS Assay for Iinhibitors of HIV-1 Budding by Blocking the Interaction of PTAP/TSG101: Hit Validation (AID 651600). Further: nearly all actives have a fitted effect of over 70% in size. Further: potency means the concentration at half of the fitted maximal effect. The procedure, abridged:
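Fluorescence polarization binding assay: Tsg101 binding domain (10 uM) mixed with compounds and FITC-labeled PTAP peptide (50 nM) in HEPES pH 7.5, 0.15 M NaCl, 0.01% Tween 20, EDTA, TCEP; 20 min at r.t.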

Assay [5] addresses Rap guanine nucleotide exchange factor 4 (Homo sapiens) (UniProt Q8WZA2). Description: Confirmatory qHTS for agonist of cAMP-regulated guanine nucleotide exchange factor 4 (EPAC2) (AID 1645884).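 Further: nucleotide exchange releases bodipy-GDP from Rap1 and this lowers its fluorescence; nearly all actives have a fitted effect of over 65% in size.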 Further: potency means the concentration at half of the fitted maximal effect.
In assay [6] the target is Rap guanine nucleotide exchange factor 3 (Homo sapiens) (UniProt O95398). Description: Counterscreen qHTS for agonist of cAMP-regulated guanine nucleotide exchange factor 3 (EPAC1) (AID 1645889). Further: % of control where 0% means no effect; nearly all actives have a fitted effect of over 40% in size. Put shortly: as §1
Rap guanine nucleotide exchange factor 3 (Homo sapiens), sequence (O95398 whole entry, looked up): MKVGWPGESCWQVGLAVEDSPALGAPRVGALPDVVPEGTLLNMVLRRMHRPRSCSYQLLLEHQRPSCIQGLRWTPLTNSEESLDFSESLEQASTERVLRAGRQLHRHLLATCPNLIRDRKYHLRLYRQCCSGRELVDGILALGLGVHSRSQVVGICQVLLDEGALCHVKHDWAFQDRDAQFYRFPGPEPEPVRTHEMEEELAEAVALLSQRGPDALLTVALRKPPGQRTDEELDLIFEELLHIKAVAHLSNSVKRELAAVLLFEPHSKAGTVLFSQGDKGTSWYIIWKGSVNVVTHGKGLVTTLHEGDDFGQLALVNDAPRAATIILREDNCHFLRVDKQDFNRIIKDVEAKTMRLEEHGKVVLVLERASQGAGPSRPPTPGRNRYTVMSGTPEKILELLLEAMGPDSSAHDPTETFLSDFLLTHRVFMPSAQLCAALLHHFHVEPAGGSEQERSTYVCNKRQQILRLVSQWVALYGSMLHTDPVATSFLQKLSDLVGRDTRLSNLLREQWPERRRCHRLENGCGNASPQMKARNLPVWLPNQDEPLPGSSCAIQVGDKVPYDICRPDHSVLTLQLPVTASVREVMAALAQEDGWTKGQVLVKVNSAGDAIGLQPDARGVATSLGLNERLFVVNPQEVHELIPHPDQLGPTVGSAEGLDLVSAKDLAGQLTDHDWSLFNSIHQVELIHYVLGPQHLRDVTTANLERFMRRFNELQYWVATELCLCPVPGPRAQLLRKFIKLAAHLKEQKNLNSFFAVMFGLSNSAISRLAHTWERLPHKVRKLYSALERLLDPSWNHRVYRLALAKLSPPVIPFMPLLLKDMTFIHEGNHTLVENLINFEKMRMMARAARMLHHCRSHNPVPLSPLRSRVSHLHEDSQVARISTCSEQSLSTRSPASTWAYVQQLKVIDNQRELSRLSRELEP
Assay [7] has as its target Lysosomal acid glucosylceramidase (Homo sapiens) (UniProt P04062). In words: Glucocerebrosidase-p2 (AID 348; in the data active means potency below about 10 µM; further: potency means the concentration at half of the fitted maximal effect). Particulars: purified GBA, blue fluorogenic substrate, 40 min. Put shortly: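 Normal human glucocerebrosidase (0.2 nM) with blue fluorogenic substrate (80 uM final) in citrate/phosphate pH 5.9 with 10mM sodium taurocholate, 0.01% tween-20; 40 min RT, NaOH/glycine stop; fluorescence Ex 365/Em 440; AC50 from a titration from 0.6 nM upwards.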

Assay [8] can be described thus: AP1 Signaling Pathway (AID 357; active means well fitted curve in either direction with a large enough effect, not every such curve was filed as active;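 further: ME-180 reporter cells stimulated with EGF at its EC50 level; on the % scale 0 is the no-effect control and ±100 the full control effect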). Conditions: ME-180 AP-1-bla reporter, EGF-induced, beta-lactamase ratio, 5 h; at 7.69 µM (top of the series) unless noted. Put shortly:
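Titration-series screen for positive or negative modulators of EC50 EGF-induced signaling in ME-180 cells carrying an AP-1-driven beta-lactamase reporter. After 5 hours at 37 degrees Celsius, CCF4 460nm/530nm emission ratio gave %Activity; AC50 values derived.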

Assay [9] deals with Cytochrome P450 1A2 (Homo sapiens) (UniProt P05177). In words: p450-cyp1a2 (AID 410; calls by dose curve; further: potency means the concentration at half of the fitted maximal effect). The procedure, abridged:
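Luminescent demethylation readout: Luciferin-ME (100uM, equal to Km) turned over by 20nM CYP1A2 for 60 min at room temperature after NADPH regeneration addition, following 10 min compound preincubation. Normalization used 57 uM furafylline as full inhibition.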

The nature of assay [10]: NFAT Signaling Pathway (AID 444; active means well fitted curve in either direction with a large enough effect, not every such curve was filed as active;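 further: carbachol stimulus at about its EC50 of 1 µM final; on the % scale 0 is the no-effect control and ±100 the full control effect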). Conditions: Jurkat NFAT-bla M1, carbachol, beta-lactamase ratio, 5 h; at 7.69 µM (top of the series) unless noted. Put shortly:
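Jurkat cells carrying an NFAT-driven β-lactamase reporter and co-transfected muscarinic M1 receptor were treated with compound plus carbachol (1 uM final, an EC50 level) for 5 h at 37 °C. CCF4 loading followed for 1 h at RT; 460/530 nm ratio gave %activity.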

Assay [11] is described as follows: Stat Signaling Pathway (AID 446; active means well fitted curve in either direction with a large enough effect, not every such curve was filed as active;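 further: ME-180 cervical cancer cells given 40 pM IL-6 alongside compound; SIE-controlled beta-lactamase reporter measured as 460/530 nm FRET emission ratio; on the % scale 0 is the no-effect control and ±100 the full control effect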). The procedure, abridged: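 Overnight-plated ME-180 cells bearing a STAT Inducible Element beta-lactamase reporter; 5 h co-exposure to compound and 40 pM IL-6; values normalized to 300 pM IL-6 and 125 nM JAK inhibitor controls.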
Assay [12] addresses Glucocorticoid receptor (Homo sapiens) (UniProt P04150). In words: GR-EFC Redistribution (AID 451; calls by dose curve; further: potency means the concentration at half of the fitted maximal effect). Conditions: CHO-K1 GR-EFC translocation, beta-gal luminescence, 2 h. Put shortly: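 CHO-K1 cells stably expressing nuclear-localized β-gal enzyme acceptor and GR fused C-terminally to the enzyme donor fragment; ligand-driven nuclear translocation restores β-gal by complementation. Compounds titrated up to 46 uM final, 2 h at 37 °C; luminescence read.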

Assay [13] addresses Mitogen-activated protein kinase 10 (Mus musculus) (UniProt Q61831). Description: JNK3 AlphaScreen Assay (AID 530; active means well fitted curve in either direction with a large enough effect, not every such curve was filed as active;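 further: kinase came from lysate of stimulated human HepG2 cells; signal reports phosphorylation of biotinylated GST-cJun 1-79 at Ser73 with 10 µM ATP; on the % scale 0 is the no-effect control and ±100 the full control effect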). Put shortly: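 Phosphorylation of biotinylated GST-cJun(1-79) at Ser73 is measured by AlphaScreen proximity luminescence. Enzyme is JNK3 in HepG2 lysates activated with interleukin-1beta and tumor necrosis factor alpha; ATP is 10 uM final.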
A general note: Alpha assays give light when donor and acceptor beads are brought close together.

The target of assay [14] is 3',5'-cyclic-AMP phosphodiesterase 4B (Homo sapiens) (UniProt Q07343). In words: qHTS Assay for Inhibitors of PDE-IV (AID 607; active means well fitted activation curve with a large enough effect in the main read-out, with a control signal flat, not every such curve was filed as active; further: % of control where 0% means no effect). Put shortly: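 Live HEK293 cells with a modified cyclic nucleotide-gated (CNG) channel report intracellular cAMP via membrane-potential dye fluorescence (ex 535/em 590 nm). Endogenous PDE-IV was targeted. Compounds were tested at up to 22.9 uM final; RO 20-1724 100 uM served as control.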

The target in assay [15] is Cytochrome P450 3A4 (Homo sapiens) (UniProt P08684). Description: qHTS Assay for Inhibitors and Substrates of Cytochrome P450 3A4 (AID 884). Further: potency means the concentration at half of the fitted maximal effect; nearly all actives have a fitted effect of over 50% in size. Put shortly:
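Luminescent readout of luciferin produced by CYP3A4 (20 nM) dealkylation of Luciferin-PPXE, 25 uM (its KM). NADPH-driven reaction ran 60 min at RT after 10 min compound preincubation; data scaled to 57 uM ketoconazole as 100% inhibition.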

Assay [16] shares this target. Description: qHTS Assay for Activators of Cytochrome P450 3A4 (AID 885). Further: nearly all actives have a fitted effect of over 65% in size. Put shortly: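 Using 20nM recombinant human CYP3A4 in potassium phosphate (200mM), substrate Luciferin-PPXE at 25uM, luminescent luciferin detection followed a 60-min RT NADPH reaction; data scaled to 57 uM ketoconazole.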
A short description of assay [17]: qHTS Assay for Identification of Small Molecule Agonists for Hypoxia Response Element Signaling Pathway (AID 914; active means well fitted activation curve with a large enough effect in the signal ratio, with a control signal flat, not every such curve was filed as active; the % refers to the signal ratio; further: % of control where 0% means no effect). Particulars: ME-180 (cervical carcinoma) HRE-bla reporter, beta-lactamase ratio, CoCl2, 17 h; activation: stronger effect = higher value. Put shortly: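 Compounds in a titration series were added to ME-180 reporter cells alongside an EC50 level of CoCl2. After 17 hours, beta-lactamase activity was read as the 460nm/530nm emission ratio of CCF4, giving AC50 values.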

A number with no mark means an inactive call. Records with an inconclusive call do not appear. Activity calls are given as the source filed them. Unless noted, the call rests on the fitted dose curve; in most records, active means well fitted curve in the direction sought with a large enough effect; inconclusive means small, poorly fitted or top-dose-only effect, or another doubt; inactive means no such curve, though single readings can be large; an effect the other way counts as inactive or inconclusive.

Cytochrome P450 3A4 (Homo sapiens), sequence (P08684 whole entry, looked up): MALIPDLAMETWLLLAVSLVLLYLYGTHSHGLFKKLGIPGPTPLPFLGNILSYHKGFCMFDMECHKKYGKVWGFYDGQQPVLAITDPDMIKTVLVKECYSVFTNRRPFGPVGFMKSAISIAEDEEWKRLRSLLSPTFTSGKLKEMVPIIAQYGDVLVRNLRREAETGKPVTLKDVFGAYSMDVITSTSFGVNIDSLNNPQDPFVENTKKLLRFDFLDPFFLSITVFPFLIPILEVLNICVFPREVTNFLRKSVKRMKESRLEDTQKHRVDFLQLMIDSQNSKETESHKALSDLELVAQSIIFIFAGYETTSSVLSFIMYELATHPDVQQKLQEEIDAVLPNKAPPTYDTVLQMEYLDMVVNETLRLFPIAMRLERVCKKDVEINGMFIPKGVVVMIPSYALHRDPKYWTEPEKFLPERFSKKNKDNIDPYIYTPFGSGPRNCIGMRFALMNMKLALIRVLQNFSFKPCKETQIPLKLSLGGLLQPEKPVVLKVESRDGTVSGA
Tumor susceptibility gene 101 protein (Homo sapiens), sequence (Q99816 whole entry, looked up, the tested form may be a part): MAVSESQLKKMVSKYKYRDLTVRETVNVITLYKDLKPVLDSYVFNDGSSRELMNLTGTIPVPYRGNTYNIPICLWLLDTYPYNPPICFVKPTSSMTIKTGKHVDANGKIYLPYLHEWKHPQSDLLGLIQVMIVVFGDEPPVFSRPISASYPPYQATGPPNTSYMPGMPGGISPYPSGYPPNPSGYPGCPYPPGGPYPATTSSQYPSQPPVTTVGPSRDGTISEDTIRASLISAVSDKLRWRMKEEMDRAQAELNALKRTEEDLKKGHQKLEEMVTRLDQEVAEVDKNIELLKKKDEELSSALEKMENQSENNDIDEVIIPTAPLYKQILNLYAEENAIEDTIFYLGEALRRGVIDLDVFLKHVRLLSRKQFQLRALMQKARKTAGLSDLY
Glucocorticoid receptor (Homo sapiens), sequence (P04150 whole entry, looked up, the tested form may be a part): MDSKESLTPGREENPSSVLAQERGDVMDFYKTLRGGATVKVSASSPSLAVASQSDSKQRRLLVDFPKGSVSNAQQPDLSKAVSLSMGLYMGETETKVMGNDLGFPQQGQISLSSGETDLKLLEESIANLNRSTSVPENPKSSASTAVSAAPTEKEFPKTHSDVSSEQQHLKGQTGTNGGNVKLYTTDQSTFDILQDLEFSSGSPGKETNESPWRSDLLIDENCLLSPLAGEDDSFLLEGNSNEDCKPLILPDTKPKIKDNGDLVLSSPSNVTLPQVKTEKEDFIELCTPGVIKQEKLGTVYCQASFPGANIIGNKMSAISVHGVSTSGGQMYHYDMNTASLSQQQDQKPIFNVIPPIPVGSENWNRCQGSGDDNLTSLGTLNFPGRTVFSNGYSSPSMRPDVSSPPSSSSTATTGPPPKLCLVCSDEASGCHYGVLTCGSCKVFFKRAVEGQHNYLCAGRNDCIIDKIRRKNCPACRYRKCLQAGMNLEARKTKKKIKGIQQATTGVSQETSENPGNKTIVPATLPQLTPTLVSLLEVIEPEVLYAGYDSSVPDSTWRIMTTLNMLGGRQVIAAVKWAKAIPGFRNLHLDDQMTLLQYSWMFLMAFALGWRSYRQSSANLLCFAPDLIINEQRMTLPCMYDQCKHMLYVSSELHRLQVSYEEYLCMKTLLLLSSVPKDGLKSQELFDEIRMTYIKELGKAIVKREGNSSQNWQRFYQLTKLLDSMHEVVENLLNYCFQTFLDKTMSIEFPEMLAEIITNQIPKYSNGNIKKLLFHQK
Lysosomal acid glucosylceramidase (Homo sapiens), sequence (P04062 whole entry, looked up): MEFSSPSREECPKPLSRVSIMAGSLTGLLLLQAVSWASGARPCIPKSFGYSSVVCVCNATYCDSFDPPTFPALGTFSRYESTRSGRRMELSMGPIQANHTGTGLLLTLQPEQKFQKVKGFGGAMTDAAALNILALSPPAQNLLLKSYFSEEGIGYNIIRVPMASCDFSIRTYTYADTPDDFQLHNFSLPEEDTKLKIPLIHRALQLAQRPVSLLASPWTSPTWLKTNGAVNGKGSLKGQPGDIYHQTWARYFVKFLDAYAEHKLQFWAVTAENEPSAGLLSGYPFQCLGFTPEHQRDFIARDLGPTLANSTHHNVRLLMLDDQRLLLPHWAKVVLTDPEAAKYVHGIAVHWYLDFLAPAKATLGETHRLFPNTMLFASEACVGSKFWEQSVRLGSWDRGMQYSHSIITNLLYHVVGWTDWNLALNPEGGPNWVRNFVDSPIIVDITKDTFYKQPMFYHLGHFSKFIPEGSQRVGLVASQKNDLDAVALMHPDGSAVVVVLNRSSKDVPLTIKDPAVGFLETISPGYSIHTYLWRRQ
Cytochrome P450 1A2 (Homo sapiens), sequence (P05177 whole entry, looked up): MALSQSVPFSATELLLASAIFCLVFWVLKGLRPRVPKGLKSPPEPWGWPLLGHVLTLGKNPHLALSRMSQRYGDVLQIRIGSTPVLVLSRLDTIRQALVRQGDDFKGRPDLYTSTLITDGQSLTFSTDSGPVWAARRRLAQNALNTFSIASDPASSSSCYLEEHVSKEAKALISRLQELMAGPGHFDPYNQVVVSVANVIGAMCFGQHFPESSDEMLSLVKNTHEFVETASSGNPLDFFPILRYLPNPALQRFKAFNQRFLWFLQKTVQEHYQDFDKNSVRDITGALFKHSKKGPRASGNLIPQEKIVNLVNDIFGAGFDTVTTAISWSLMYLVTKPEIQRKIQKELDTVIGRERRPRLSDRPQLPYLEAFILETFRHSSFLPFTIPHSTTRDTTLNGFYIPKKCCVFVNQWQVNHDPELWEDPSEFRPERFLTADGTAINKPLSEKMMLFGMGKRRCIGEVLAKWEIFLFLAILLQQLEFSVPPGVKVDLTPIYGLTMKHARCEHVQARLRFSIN

On to `O=C(NCc1cccc(F)c1)c1cccc2c1C(=O)c1ccc(N3CCOCC3)cc1S2(=O)=O`, for which the Potency entry in assay [1], in assay [2] and in assay [3] was “inactive” throughout.
With `CCSC1=NSC2=NC(=O)/C(=C\c3coc4ccccc4c3=O)C(=N)N12`, the Potency result in [1] and in [2] was “inactive” in each case. Also, the activity change, negative = inhibition in [3] is 72.5% [at 30.8 µM].
Consider `O=C1/C(=C\c2cc(Cl)c(O)c(Cl)c2)SC(=S)N1Cc1ccccc1`, for which the Potency result in assay [1], in [2] and in [3] was “inactive” each time.
With `N#CC(C#N)=C1C=C2C=C(N3CCCCCC3)CCC2CC1` (centres undefined), the Potency entry in assay [1] and in assay [2] was “inactive” throughout.
`C=Cc1ccc(CC2(C)C(=O)Nc3ccc(-c4cccnc4)cc32)cc1` (centres undefined): the Potency result in [1], in [2] and in assay [3] was “inactive” throughout.
On to `CCCN1CC=C2C(C#N)=C(N)C(C#N)(C#N)C(c3cccc(OC)c3OC)C2C1` (centres undefined), for which the Potency entry in assay [1] and in assay [3] was “inactive” throughout. Moreover, the Potency in assay [2] was 12 µM (active).
For the compound `CC(=Nc1ccc(C)cc1C)c1sc2ccccc2c1O`, the Potency result in assay [4], in [1] and in assay [3] was “inactive” each time. For the same compound, the Potency in assay [5] is 100 µM (active).
`COc1ccc(-c2csc3nc(C)nc(N4CCCCC4)c23)cc1OC`: the Potency result in assay [1], in [2] and in assay [3] was “inactive” in each case.
For `CC(=O)/C(=N\Nc1ccccc1)Sc1cccc2cccnc12`, the Potency result in assay [1] and in assay [3] was “inactive” throughout. In addition, the Potency in [2] was 84.9 µM (active).
Consider `CCSc1nnc(-c2sc3nnc(-c4ccccc4)c(-c4ccccc4)c3c2N)o1`, for which the Potency was 25.9 µM (active) in [4] and 112 µM (active) in assay [5]. For the same compound, the Potency result in assay [1] and in assay [3] was “inactive” in each case.
With `CN(C)c1ccc(-c2cc3ccccc3c(=O)o2)cc1`, the Potency result in [1], in [2] and in assay [3] was “inactive” in each case.
For the compound `O=C1N(Cc2ccccc2)c2ccc(Cl)cc2C12OCCO2`, in [1], the Potency result was “inactive”. For the same compound, the activation in assay [5] is 2.15% [at 17.1 µM, percent relative to cAMP agonist control]; in assay [6], 35.6% [at 30.8 µM]. Moreover, the activity change, negative = inhibition in assay [3] was -8.76% [at 30.8 µM].
As for `COc1ccc(CCNC(=S)N2CCN(S(=O)(=O)c3ccc(F)cc3)CC2)cc1`, the Potency result in [1], in [2] and in assay [3] was “inactive” each time.
For `COc1ccc(Oc2ncc3nc(C)c(=O)n(Cc4cccs4)c3n2)cc1`, the Potency is above 11.4 µM in assay [7], 10 µM (active) in assay [9], above 46 µM in assay [12] and 3.16 µM (active) in assay [15]. Also, the activity change, negative = inhibition in assay [8] is 4.45%; in [10] it was -5.89%. Also, the call in [11] and in assay [16] was inactive. The Potency result in assay [13], in assay [14], in assay [1] and in [5] was “inactive” each time. Also, in [17], the activation was -21.2%.

Source of the values: PubChem BioAssay (NCATS).
